Source: PubChem BioAssay
Rows were chosen to be rich in hits. Some 11% of all compounds tested hit in one or more screens of this group.
FLuc inh: inhibitors of firefly (Photinus pyralis) luciferase. P08659. purified P. pyralis luciferase, luminescence, biochemical. Potency, µM (top dose mostly 115 µM), hits mostly inhibitors. 76,000 compounds, 2.5% hits. AID 1347043; also: nearly all actives have a fitted effect of over 65% in size
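Inhibitors were tested against purified firefly luciferase in a biochemical, low-substrate format (both substrates at 10uM) and luminescence measured with a CCD imager.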
3T3 cytotox: kills NIH 3T3 cells; NIH 3T3 viability, CellTiter-Glo ATP luminescence, 48-72 h; Potency, µM (doses to about 96.7 µM), hits mostly inhibitors; 94,000 compounds, 4.3% hits; AID 1345082; also: nearly all actives have a fitted effect of over 55% in size
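Mouse fibroblast NIH 3T3 cells, 400 per well, received compound via pintool and were incubated for 48 or 72 hr prior to CellTiter-Glo ATP luminescence measurement.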
hNpr1 antagonist: antagonists of human natriuretic peptide receptor Npr1; P16066; HEK293 hNpr1 GloSensor cGMP, ANP-stimulated luminescence; Potency, µM (doses to about 46.3 µM), most hits filed as inhibitors; 76,000 compounds, 1.6% hits; AID 1347048; calls by dose curve; also: nearly all actives have a fitted effect of over 60% in size
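Compound pre-incubated 30 min at room temperature on GloSensor-loaded HEK293 cells stably carrying hNpr1 and the pGS-40F cGMP biosensor. Stimulation uses hNppA at 0.1 nM final; luminescence is taken at baseline and 20 min post-agonist.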
HEK cytotox: cytotoxic compounds in HEK 293 cells; HEK 293 viability, ATP luminescence (CellTiter-Glo), 48-72 h; Potency, µM (titrated, usually from 115 µM), hits mostly inhibitors; 94,000 compounds, 6.6% hits; AID 1345083; also: nearly all actives have a fitted effect of over 60% in size
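Read-out: CellTiter-Glo ATP luminescence. Cells: HEK 293, 250 cells/well. Exposure: 48 or 72 hr, 37 degree Celsius.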
A number is an active result; – = inactive; ? = inconclusive; · = no result shown. Unless noted, calls follow the shape of the dose curve; as a rule, active = well fitted curve in the direction sought with a large enough effect; inconclusive = small, poorly fitted or top-dose-only effect, or another doubt; inactive = no such curve, though single readings can be large; an effect the other way counts as inactive or inconclusive.

SMILES	FLuc inh	3T3 cytotox	hNpr1 antagonist	HEK cytotox
COc1ccccc1-c1ccc(C(=O)N2CCC(C(=O)NCc3cccc(Cl)c3)CC2)cc1	·	?	·	20µM
O=C(CC1CCCC1)N1CCC2(CC1)CC(CO)N(C(=O)c1ccccc1)C2 (stereo unspecified)	·	?	·	–
CCOc1cc(C(=O)N2CCN(c3cc(-c4ccc(F)cc4)[nH]n3)CC2)cc(OCC)c1OCC	–	?	–	?
Cc1cccc(-c2cccc(CN3CCC(N[S+](=O)([O-])c4c(C)noc4C)CC3)c2)c1	·	32µM	·	28µM
CCOc1ccccc1CN1CCC2(CCN(C(=O)C3CC3)CC2)Oc2ccccc21	–	25µM	–	45µM
CC1(c2ccccc2)N(Cc2ccc(O)cc2)C(=O)OC12CCN(CC1CC1)CC2 (stereo unspecified)	–	79µM	–	?
CC(=O)N1CCn2c(nnc2C2CCCN2Cc2cc(Cl)ccc2F)C1 (stereo unspecified)	·	–	·	–
COc1ccc(-c2cn3c(n2)CO[C@@H](CNC2CCC2)C3)cc1	56µM	–	–	–
O=C(C[C@@H]1CCNC[C@@H]1Cc1cc(-c2ccc(F)cc2)on1)N1CCC(Cc2ccccc2)CC1	–	20µM	–	31.6µM
CCCCc1ccc(-n2cc(CN3CCN(C(C)=O)CC(O)C3)cn2)cc1 (stereo unspecified)	39.8µM	?	–	?
O=C(NCc1ccccc1)C1CCN(Cc2ccccc2-c2ccccc2F)CC1	·	?	·	50µM
COc1ccc(-c2cccc(C(=O)N3CCC(NC(=O)C4CCCC4)CC3)c2)nn1	·	–	·	–
COc1ccc(NC(=O)c2ccc(-c3ncc4cnc(C5=CCOCC5)cn34)cc2)cn1	–	32µM	–	?
CO[C@H]1CN(C(C)C)[C@H]1C1CCN(C(=O)C2CC=CC2)CC1	·	–	·	–
COc1ccc(CC(=O)N2CCc3cn(C)c4cccc(c34)C2)cc1	–	?	–	?
CNC(=O)c1cccc2c1CCN2C(=O)Nc1ccc(F)cc1	0.71µM	–	11µM	–
CC(C)N1CC(C(=O)NCCc2ccccc2F)NC1=O (stereo unspecified)	·	–	·	–
CC(C)c1nccn1C1CN(C(=O)COc2ccccc2)C1	·	?	·	–
C[C@H]1CCCN1C(=O)c1nnc(CNc2ccccc2Cl)n1-c1ccccc1	–	100µM	–	?
CCCNC(=O)N1CC(Oc2ccc(-c3nc(-c4ccccc4)no3)cc2)C1	?	–	0.4µM	–
C[S+](=O)([O-])CCn1ncc2cc(OCc3cccc(-c4cncnc4)c3)ccc21	35µM	?	–	?
COc1ccc(-c2cc(N3CCC(NC(=O)c4ccc(Cl)cc4)CC3)n[nH]2)cc1	–	?	?	44.7µM
COc1ccc(C(=O)NC(C(=O)NCC(C)C)C2CCN(C(=O)c3cccs3)CC2)cc1 (stereo unspecified)	–	–	–	–
COc1cccc(C(=O)N[C@@H]2CN(c3ccccn3)C[C@H]2CN(C)C)c1OC	–	–	–	–
CC(C)N1CCC2(CC1)CN(C(=O)Cc1ccsc1)Cc1ccccc1O2	–	–	–	?
SMILES	FLuc inh	3T3 cytotox	hNpr1 antagonist	HEK cytotox
Cc1ccsc1C(=O)N1CCCn2cc(-c3cccc(C#N)c3)nc21	32µM	–	–	?
c1ccc(CN2CCNc3cnc(Nc4ccc(N5CCOCC5)cc4)cc3C2)cc1	?	39.8µM	?	70.8µM
COc1cccc(CN2CCCC(NC(=O)c3cn4ccsc4n3)C2)c1 (stereo unspecified)	–	–	–	?
COc1cccc(-c2cc(C(=O)NCC(=O)c3ccccc3)c3cnn(C)c3n2)c1	·	–	·	–
Cc1ccc(-n2c(C3CCN(C(=O)c4ccc(C(C)(C)C)cc4)CC3)n[nH]c2=O)cc1	–	?	–	?
CC1(CNc2ccccc2)COc2ccc(C(=O)N3CCN(c4ccccn4)CC3)cc2N1 (stereo unspecified)	–	?	?	?
O=C(NCC1CC1)c1ccc2c(c1)C1(CCN(CC3CC3)C1)CN2Cc1ccccc1 (stereo unspecified)	–	79µM	–	?
COc1ccccc1CC(=O)N1CCCc2ncc(C(=O)Nc3cccc(Cl)c3)cc21	–	?	?	56µM
CCOc1ccccc1C(=O)NC1CCN(c2cc(-c3ccccc3)[nH]n2)C1 (stereo unspecified)	–	?	–	?
O=C(NCCc1ccncc1)C1CN(S(=O)(=O)c2ccccc2)CC12CCCCC2 (stereo unspecified)	–	–	–	–
COc1ccc(CNC(=O)N2CCCCC2c2noc(COc3ccc(C)cc3)n2)cc1 (stereo unspecified)	–	?	–	?
Cc1ccccc1-c1noc(-c2nc(-c3ccncc3)no2)n1	–	–	–	–
Cc1ccc2nc(CO[C@H]3CN(Cc4ccc(F)c(F)c4)C[C@H]3F)[nH]c2c1	–	?	–	?
CC(=O)N1CCN(C(=O)c2cc(-c3ccccc3C(F)(F)F)nc3c2cnn3C)CC1	·	–	·	–
COc1cc(Cl)ccc1C(=O)NC1CCN(c2cc(-c3ccc(F)cc3)[nH]n2)CC1	–	35µM	–	?
Cn1ccc2c(C(=O)NCc3cccnc3)nc(-c3ccc(F)cc3)cc21	–	?	–	100µM
O=C(c1ccc(C(F)(F)F)cc1)N1CCC2(C1)C(=NC1CCCCC1)NC(=O)N2c1cc(F)cc(F)c1 (stereo unspecified)	·	25.1µM	·	–
CCOC(=O)C1CCCN(C(=O)C2CCc3nnc(C4CCN([S+](=O)([O-])c5ccccc5Cl)CC4)n32)C1 (stereo unspecified)	·	–	·	–
COc1cccc(CCC2CCCN(C(=O)c3ccc(OC)o3)C2)c1 (stereo unspecified)	–	?	–	35µM
Cn1cc(CN2CCOC[C@H]2c2ncc(-c3ccc(S(C)(=O)=O)cc3)[nH]2)c2ccccc21	–	35.5µM	–	20µM
O=C(NC1CCN(c2nccc(Nc3ccccc3F)n2)CC1)c1ccc(F)cc1	·	35µM	·	?
O=C(Nc1ccc(-c2nnc3n2CCCC3)cc1)c1cccc(Cl)c1	–	?	–	?
Cn1ncc2c(C(=O)N3CCOCC3)cc(-c3ccccc3F)nc21	·	?	·	–
COCc1nc(-c2ccc(OC3CN(C(=O)Cc4ccccc4)C3)cc2)no1	–	?	–	?
COC(=O)[C@@H]1Cc2c([nH]c3ccccc23)[C@H]2C[C@@H](NCCO)C[C@@H](c3ccccc3F)N21	–	28.2µM	–	39.8µM
SMILES	FLuc inh	3T3 cytotox	hNpr1 antagonist	HEK cytotox
Cc1cccc(NC(=O)N2CCC(c3cc(-c4cccc(C)c4)n[nH]3)CC2)c1	–	?	–	?
CC(C)c1noc(CC2CCN(C(=O)c3ccc(F)cc3Cl)CC2)n1	–	–	?	?
CN(Cc1ccccc1)C(=O)c1ccc(N2CC3CC(C2)[C@H]2CCCC(=O)N2C3)nc1 (stereo partly specified)	–	–	–	–
CN1CCN(Cc2cnn(-c3cccc(Cl)c3)c2)CC1CCO (stereo unspecified)	–	?	–	–
O=C(CC1CCCC1)N1CCCC(c2noc(COc3ccccc3)n2)C1 (stereo unspecified)	–	?	–	?
O=C(c1cnn2ccccc12)N1CCC(Cc2cccc(CO)c2)C1 (stereo unspecified)	?	?	7.1µM	?
O=[S+]([O-])(NC1CCN(c2ccnc3ccnn23)C1)c1cccs1 (stereo unspecified)	·	?	·	71µM
